Assay results reported in PubChem BioAssay (EPA / NIEHS).
Calls of active or inactive are those of the source. How the source made its calls: active means hit-call score of the fitted dose curve at least 0.9, where 1 is the maximum; inactive means score below 0.9.

Experiments:
[1] = CEETOX_H295R_DOC: CeeTox H295R High-throughput Steroidogenesis Assay for DOC (AID 2283439); settings: actives raise or lower the signal
Summary of the method: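 Secreted DOC was quantified from H295R media by HPLC-MS/MS after 48 h chemical exposure following 48 h forskolin (10 uM) prestimulation. Values were fitted in both directions relative to DMSO, the negative control and baseline.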

[2] = CEETOX_H295R_ESTRADIOL: CeeTox H295R High-throughput Steroidogenesis Assay for Estradiol (AID 2283440); settings: actives raise or lower the signal;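 further: estradiol secreted into medium quantified by LC-MS/MS after dansyl derivatisation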
Summary of the method: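 H295R cells pre-stimulated 48 h with 10 uM forskolin, then exposed 48 h to chemical in 0.1% DMSO. Medium estradiol quantified by MTBE extraction, dansyl derivatisation and HPLC-MS/MS; bidirectional fit versus DMSO; MTT viability required >/=70%.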

[3] = CEETOX_H295R_ESTRONE: CeeTox H295R High-throughput Steroidogenesis Assay for Estrone (AID 2283441); settings: actives raise or lower the signal;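 further: estrone secreted into medium measured by LC-MS/MS after dansyl derivatization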;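 on AC50: human adrenal H295R cells prestimulated with forskolin for two days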
Summary of the method: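 H295R cells; 48 h forskolin (10 uM) prestimulation; 48 h compound exposure, 0.1% DMSO final. Medium estrone: MTBE extraction, dansyl derivatization, HPLC-MS/MS. Bidirectional fit vs DMSO.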

[4] = CEETOX_H295R_PROG: CeeTox H295R High-throughput Steroidogenesis Assay for Progesterone (PROG) (AID 2283442); settings: actives raise or lower the signal;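 on AC50: human H295R adrenal cells primed with 10 µM forskolin before dosing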
Summary of the method: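 H295R adrenal cells prestimulated 48 h with 10 uM forskolin, then exposed 48 h to test chemical in 0.1% DMSO. Progesterone in medium quantified by HPLC-MS/MS after MTBE extraction; viability checked by MTT in same wells.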

[5] = read-out: Tumor necrosis factor receptor superfamily member 6 (Homo sapiens) (UniProt P25445); experiment: LTEA_HepaRG_FAS: Life Technologies and Expression Analysis (LTEA) Assay for Fas cell surface death receptor (FAS) using HepaRG (AID 2283447); settings: mRNA level, 48 h; actives raise or lower the signal
Summary of the method: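 Differentiated HepaRG cells in serum-free induction medium were exposed 48 h to 8 half-log concentrations up to 100 uM in 0.5% DMSO, in duplicate. FAS mRNA was measured by qRT-PCR normalised to ACTB, GAPDH and POLR2A; bidirectional fit versus DMSO.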

[6] = read-out: Fatty acid synthase (Homo sapiens) (UniProt P49327); experiment: LTEA_HepaRG_FASN: Life Technologies and Expression Analysis (LTEA) Assay for Fatty Acid Synthase (FASN) using HepaRG (AID 2283448); settings: mRNA level, 48 h; actives raise or lower the signal
Summary of the method: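 Transcript-level assay: HepaRG liver cells are treated for 48 h across an eight-point range topping at 100 uM, and FASN mRNA, normalized to three housekeeping genes, is compared with DMSO controls in both directions.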

[7] = read-out: Cyclin D2 (CCND2), CCND2 (gene 894); experiment: LTEA_HepaRG_CCND2: Life Technologies and Expression Analysis (LTEA) Assay for Cyclin D2 (CCND2) using HepaRG (AID 2283449); settings: mRNA level, 48 h; actives raise or lower the signal;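 further: CCND2 transcript measured by TaqMan qRT-PCR and normalised to three housekeeping genes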
Summary of the method: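 Chemicals in 0.5% DMSO, eight half-log concentrations from 100 uM top, were applied in duplicate for 48 h to human HepaRG cells in serum-free induction medium. CCND2 mRNA by TaqMan qRT-PCR, normalised to ACTB/GAPDH/POLR2A; bidirectional fit versus DMSO.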

[8] = read-out: Cyclin Dependent Kinase Inhibitor 1A (CDKN1A), CDKN1A (gene 1026); experiment: LTEA_HepaRG_CDKN1A: Life Technologies and Expression Analysis (LTEA) Assay for Cyclin Dependent Kinase Inhibitor 1A (CDKN1A) using HepaRG (AID 2283450); settings: mRNA level, 48 h; actives raise or lower the signal
Summary of the method: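 Differentiated HepaRG cells in serum-free induction medium, exposed 48 h in duplicate to eight half-log concentrations up to 100 uM in 0.5% DMSO. mRNA measured by TaqMan qRT-PCR, normalized to ACTB, GAPDH, POLR2A; bidirectional fit versus DMSO.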

[9] = read-out: catalase (CAT), CAT (gene 847); experiment: LTEA_HepaRG_CAT: Life Technologies and Expression Analysis (LTEA) Assay for catalase (CAT) using HepaRG (AID 2283452); settings: mRNA level, 48 h; actives raise or lower the signal;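 on AC50: TaqMan qRT-PCR signal normalized to ACTB GAPDH and POLR2A housekeeping genes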
Summary of the method: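 HepaRG cells in serum-free induction medium, 0.5% DMSO vehicle, exposed 48 h in duplicate over 8 half-log concentrations from 100 uM. CAT mRNA measured by qRT-PCR, normalized to ACTB, GAPDH, POLR2A; bidirectional fit versus DMSO.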

[10] = read-out: flavin-containing dimethylaniline monooxygenases 3 (FMO3), FMO3 (gene 2328); experiment: LTEA_HepaRG_FMO3: Life Technologies and Expression Analysis (LTEA) Assay for flavin-containing dimethylaniline monooxygenases 3 (FMO3) using HepaRG (AID 2283453); settings: mRNA level, 48 h; actives raise or lower the signal
Summary of the method: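 HepaRG, 48 h exposure, 8-pt half-log series from 100 uM, 0.5% DMSO vehicle, duplicates; FMO3 transcript by Fluidigm TaqMan qRT-PCR, housekeeping-normalized; gain/loss fit vs DMSO.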

[11] = read-out: Cytochrome P450 (CYP1A1), CYP1A1 (gene 1543); experiment: LTEA_HepaRG_CYP1A1: Life Technologies and Expression Analysis (LTEA) Assay for Cytochrome P450 (CYP1A1) using HepaRG (AID 2283454); settings: mRNA level, 48 h; actives raise or lower the signal
Summary of the method: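 Differentiated human HepaRG cells, after 48 h plating, exposed in duplicate for 48 h in serum-free induction medium to 8 half-log concentrations up to 100 uM in 0.5% DMSO. CYP1A1 mRNA by qRT-PCR, normalized to ACTB/GAPDH/POLR2A; bidirectional fit versus DMSO.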

[12] = read-out: CFLAR gene, CFLAR (gene 8837); experiment: LTEA_HepaRG_CFLAR: Life Technologies and Expression Analysis (LTEA) Assay for CFLAR gene using HepaRG (AID 2283455); settings: mRNA level, 48 h; actives raise or lower the signal
Summary of the method: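 Differentiated HepaRG cells in serum-free induction medium were exposed 48 h in duplicate to eight half-log concentrations up to 100 uM in 0.5% DMSO; mRNA measured by TaqMan qRT-PCR, normalized to ACTB, GAPDH, POLR2A; bidirectional fitting versus DMSO.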

[13] = read-out: Forkhead box O1 (FOXO1), FOXO1 (gene 2308); experiment: LTEA_HepaRG_FOXO1: Life Technologies and Expression Analysis (LTEA) Assay for Forkhead box O1 (FOXO1) using HepaRG (AID 2283456); settings: mRNA level, 48 h; actives raise or lower the signal
Summary of the method: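 Differentiated HepaRG cells, in serum-free induction medium with 0.5% DMSO, exposed 48 h in duplicate to 8-point half-log series from 100 uM. FOXO1 mRNA measured by TaqMan qRT-PCR, normalized to ACTB, GAPDH, POLR2A; bidirectional fit versus DMSO.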

[14] = read-out: growth arrest and DNA damage 45 (GADD45A), GADD45A (gene 1647); experiment: LTEA_HepaRG_GADD45A: Life Technologies and Expression Analysis (LTEA) Assay for growth arrest and DNA damage 45 (GADD45A) using HepaRG (AID 2283458); settings: mRNA level, 48 h; actives raise or lower the signal
Summary of the method: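 Human HepaRG liver cells are treated in duplicate for 48 h with chemicals in 0.5% DMSO, highest concentration 100 uM. Expression is read by qRT-PCR and analyzed in both directions against vehicle.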

[15] = read-out: Forkhead box O3 (FOXO3), FOXO3 (gene 2309); experiment: LTEA_HepaRG_FOXO3: Life Technologies and Expression Analysis (LTEA) Assay for Forkhead box O3 (FOXO3) using HepaRG (AID 2283459); settings: mRNA level, 48 h; actives raise or lower the signal
Summary of the method: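 Differentiated human HepaRG cells, 48 h post-plating, exposed in duplicate for 48 h in serum-free induction medium; 8-point half-log series from 100 uM in 0.5% DMSO. FOXO3 mRNA by TaqMan qRT-PCR, normalized to ACTB/GAPDH/POLR2A; bidirectional fit versus DMSO.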

[16] = read-out: ABC Transporter (ABCB1), ABCB1 (gene 5243); experiment: LTEA_HepaRG_ABCB1: Life Technologies and Expression Analysis (LTEA) Assay for ABC Transporter (ABCB1) using HepaRG (AID 2283460); settings: mRNA level, 48 h; actives raise or lower the signal
Summary of the method: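 HepaRG cells exposed in duplicate for 48 h in serum-free induction medium to eight half-log concentrations up to 100 uM in 0.5% DMSO. ABCB1 mRNA quantified by qRT-PCR, normalised to ACTB, GAPDH and POLR2A; fitted bidirectionally versus DMSO.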

[17] = read-out: growth arrest and DNA damage 45 (GADD45B), GADD45B (gene 4616); experiment: LTEA_HepaRG_GADD45B: Life Technologies and Expression Analysis (LTEA) Assay for growth arrest and DNA damage 45 (GADD45B) using HepaRG (AID 2283461); settings: mRNA level, 48 h; actives raise or lower the signal
Summary of the method: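 Differentiated human HepaRG cells in serum-free induction medium exposed 48 h in duplicate to eight concentrations, top 100 uM, half-log steps, 0.5% DMSO. GADD45B mRNA by TaqMan qRT-PCR, normalized to ACTB, GAPDH, POLR2A; bidirectional fit versus DMSO.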

[18] = read-out: ABC Transporter (ABCC3), ABCC3 (gene 8714); experiment: LTEA_HepaRG_ABCC3: Life Technologies and Expression Analysis (LTEA) Assay for ABC Transporter (ABCC3) using HepaRG (AID 2283462); settings: mRNA level, 48 h; actives raise or lower the signal
Summary of the method: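 Differentiated human HepaRG cells exposed 48 h in serum-free induction medium, 0.5% DMSO vehicle, 8-point half-log series to 100 uM in duplicate. ABCC3 mRNA by qRT-PCR, normalised to ACTB, GAPDH, POLR2A; bidirectional fit vs DMSO.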

[19] = read-out: Cyclin D1 (CCND1), CCND1 (gene 595); experiment: LTEA_HepaRG_CCND1: Life Technologies and Expression Analysis (LTEA) Assay for Cyclin D1 (CCND1) using HepaRG (AID 2283451); settings: mRNA level, 48 h; actives raise or lower the signal;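 on AC50: TaqMan qRT-PCR transcript level normalised to ACTB GAPDH and POLR2A housekeeping genes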
Summary of the method: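 Differentiated HepaRG cells exposed 48 h in serum-free induction medium to eight half-log concentrations from 100 uM top, 0.5% DMSO, duplicates. CCND1 mRNA measured by Fluidigm TaqMan qRT-PCR, normalised to ACTB, GAPDH, POLR2A; bidirectional fit.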

[20] = CEETOX_H295R_TESTO: CeeTox H295R High-throughput Steroidogenesis Assay for Testosterone (TESTO) (AID 2283457); settings: actives raise or lower the signal;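 on AC50: cells exposed to chemicals for 48 h before medium collection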
Summary of the method: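 H295R adrenal cells, passage ≤10, exposed to chemicals for 48 h. Testosterone in medium measured by MTBE extraction and HPLC-MS/MS against a 7-point standard curve. Bidirectional fit versus DMSO; MTT viability checked in the same wells.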

Measured: AC50

Fatty acid synthase (Homo sapiens), sequence (P49327 whole entry, looked up): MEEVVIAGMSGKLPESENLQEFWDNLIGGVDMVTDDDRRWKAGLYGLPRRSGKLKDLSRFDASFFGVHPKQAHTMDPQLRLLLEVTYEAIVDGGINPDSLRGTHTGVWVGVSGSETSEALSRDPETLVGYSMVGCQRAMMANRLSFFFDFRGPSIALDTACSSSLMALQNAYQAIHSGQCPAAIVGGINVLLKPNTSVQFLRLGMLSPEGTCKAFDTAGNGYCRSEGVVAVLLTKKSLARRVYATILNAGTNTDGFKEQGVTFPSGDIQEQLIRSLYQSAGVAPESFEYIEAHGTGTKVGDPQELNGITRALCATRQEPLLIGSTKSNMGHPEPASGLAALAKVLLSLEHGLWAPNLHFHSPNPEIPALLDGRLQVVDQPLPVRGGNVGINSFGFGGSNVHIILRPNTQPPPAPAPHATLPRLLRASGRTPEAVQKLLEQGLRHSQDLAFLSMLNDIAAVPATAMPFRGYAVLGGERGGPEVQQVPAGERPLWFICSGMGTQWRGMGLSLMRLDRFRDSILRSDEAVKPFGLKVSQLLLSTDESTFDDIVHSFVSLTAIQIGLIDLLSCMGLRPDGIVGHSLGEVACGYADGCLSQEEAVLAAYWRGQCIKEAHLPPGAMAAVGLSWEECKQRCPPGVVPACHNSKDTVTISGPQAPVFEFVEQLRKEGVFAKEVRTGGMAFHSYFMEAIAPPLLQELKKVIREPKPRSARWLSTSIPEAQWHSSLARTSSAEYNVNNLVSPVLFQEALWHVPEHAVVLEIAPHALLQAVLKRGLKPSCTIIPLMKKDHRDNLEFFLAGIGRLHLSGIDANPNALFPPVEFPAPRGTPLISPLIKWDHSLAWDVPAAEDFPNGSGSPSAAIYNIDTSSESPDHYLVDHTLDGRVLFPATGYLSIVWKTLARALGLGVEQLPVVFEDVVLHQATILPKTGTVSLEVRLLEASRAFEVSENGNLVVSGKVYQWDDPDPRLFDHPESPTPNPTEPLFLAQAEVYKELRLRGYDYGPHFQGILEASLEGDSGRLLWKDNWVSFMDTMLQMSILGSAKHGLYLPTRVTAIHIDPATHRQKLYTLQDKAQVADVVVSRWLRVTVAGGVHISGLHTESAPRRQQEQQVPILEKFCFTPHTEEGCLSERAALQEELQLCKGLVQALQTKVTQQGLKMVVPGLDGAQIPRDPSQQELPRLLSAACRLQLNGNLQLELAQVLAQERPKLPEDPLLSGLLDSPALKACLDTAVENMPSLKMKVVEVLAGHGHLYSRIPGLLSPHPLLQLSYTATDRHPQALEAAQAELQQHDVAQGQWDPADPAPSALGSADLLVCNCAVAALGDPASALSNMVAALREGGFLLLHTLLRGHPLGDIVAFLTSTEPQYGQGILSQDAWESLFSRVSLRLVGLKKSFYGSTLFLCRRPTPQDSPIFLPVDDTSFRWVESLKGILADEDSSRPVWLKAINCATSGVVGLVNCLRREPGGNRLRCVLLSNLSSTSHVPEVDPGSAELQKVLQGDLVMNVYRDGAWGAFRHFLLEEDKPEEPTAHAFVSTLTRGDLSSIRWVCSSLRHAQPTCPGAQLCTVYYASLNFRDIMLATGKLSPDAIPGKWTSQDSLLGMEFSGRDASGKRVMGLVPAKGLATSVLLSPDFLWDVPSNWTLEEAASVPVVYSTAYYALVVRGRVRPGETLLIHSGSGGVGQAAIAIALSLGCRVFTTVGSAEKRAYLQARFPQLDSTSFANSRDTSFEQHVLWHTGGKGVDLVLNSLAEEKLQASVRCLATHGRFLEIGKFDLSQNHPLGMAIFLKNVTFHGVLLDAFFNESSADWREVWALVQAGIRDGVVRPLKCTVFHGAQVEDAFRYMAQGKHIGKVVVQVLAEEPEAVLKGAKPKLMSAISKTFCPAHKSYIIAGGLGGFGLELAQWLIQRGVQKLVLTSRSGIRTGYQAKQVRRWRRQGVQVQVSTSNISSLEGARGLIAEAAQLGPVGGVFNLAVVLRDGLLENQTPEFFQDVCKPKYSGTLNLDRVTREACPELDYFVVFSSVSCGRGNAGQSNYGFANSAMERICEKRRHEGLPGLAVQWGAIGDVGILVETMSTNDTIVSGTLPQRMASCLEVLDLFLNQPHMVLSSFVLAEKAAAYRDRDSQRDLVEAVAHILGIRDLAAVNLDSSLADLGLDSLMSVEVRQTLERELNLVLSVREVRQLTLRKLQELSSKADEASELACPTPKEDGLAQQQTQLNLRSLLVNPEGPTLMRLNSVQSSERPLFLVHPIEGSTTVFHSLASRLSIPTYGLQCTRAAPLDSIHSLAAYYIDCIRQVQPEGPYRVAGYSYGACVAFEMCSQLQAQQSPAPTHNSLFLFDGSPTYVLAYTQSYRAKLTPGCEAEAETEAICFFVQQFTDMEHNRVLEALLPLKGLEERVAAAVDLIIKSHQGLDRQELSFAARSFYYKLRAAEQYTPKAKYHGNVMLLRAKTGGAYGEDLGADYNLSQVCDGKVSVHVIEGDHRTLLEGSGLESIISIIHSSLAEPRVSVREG

CC[C@H]1CC[C@H](NCc2cc3c(cc2OC)[C@H]2C[C@H]2C(=O)N3C)[C@H](c2ccccc2)N1
active: [2] 6.19 µM | [3] 7.37 µM | [6] 57.7 µM | [11] 37.6 µM
not listed: [19] | [20]
inactive: all other assays above

CCCCCCCCO
not listed: [2] | [20]
inactive: all other assays above

Fc1ccccc1[C@@H](F)COC1CCC(Nc2ncnc3[nH]ncc23)CC1 (some centres undefined)
active: [6] 50 µM | [8] 31.8 µM | [19] 86.4 µM | [9] 37.3 µM | [10] 31.9 µM | [11] 94.7 µM | [13] 82.1 µM | [16] 50 µM | [17] 81.7 µM
not listed: [2] | [3]
inactive: all other assays above

O=c1[nH]c2ccc(S(=O)CCN3CCC(Cc4ccc(F)cc4)CC3)cc2o1 (centres undefined)
active: [9] 67.3 µM | [10] 72.9 µM | [11] 59 µM
not listed: [19] | [20]
inactive: all other assays above

Cc1ccc(O)cc1
not listed: [2] | [3] | [11] | [19]
inactive: all other assays above

CCC(C)(C)C(=O)O[C@H]1C[C@@H](C)C=C2C=C[C@H](C)[C@H](CC[C@@H]3C[C@@H](O)CC(=O)O3)[C@H]21
active: [1] 0.581 µM | [4] 0.24 µM | [6] 10.9 µM | [16] 31.7 µM
not listed: [11] | [13] | [19] | [20]
inactive: all other assays above

Oc1ccc2c(c1)-c1ccccc1C2
active: [1] 30.3 µM | [4] 30.8 µM | [11] 10.5 µM | [20] 38.5 µM
not listed: [2] | [3] | [7] | [13] | [19]
inactive: all other assays above
